In PubChem BioAssay:
Active and inactive are the calls of the source. No rule for the calls is given here.

Assay: Brca1-Bard1 BiLC signal decrease – luminescence, single concentration, counter-screen for Mdm2/MdmX interaction inhibitor project, confirmation (AID 504668)
Settings: Brca1/Bard1 bimolecular luciferase complementation counterscreen, at 8 µM, hits give high values
In the case of `CC(=O)N(C(C)=O)c1ncc2c([nH]c3ccccc32)c1C#N`, the inhibition is reported as 33.1% (active). In the case of `COC(=O)[C@@H]1[C@@H](C#N)C2(c3ccccc3-c3ccccc32)N(c2ccc(Cl)cc2)N1C#N`, the inhibition is reported as 32.8% (active). With `Cc1cc(C)nc(SCc2ccc(C(=O)N/N=C/c3cccc(O)c3O)cc2)n1` the inhibition was 35.2% (active). With `CC(=O)c1ccc(Sc2nnnn2-c2ccccc2)c([N+](=O)[O-])c1` the inhibition was 30.1% (active). For `Cc1nc(SCc2nc3cc(Cl)c(F)cc3[nH]2)c2oc3ccccc3c2n1`, the inhibition was 31.6% (active). With `COc1ccc(C(NC(C)=O)c2cc(Cl)c3cccnc3c2O)cc1` (stereo not drawn) the inhibition was 29.3% (active). For `O=C(Nc1ccc(Cl)c(Cl)c1)Nc1ccc(Br)cc1F`, the inhibition was 35.2% (active). With `O=C(CCCN1C(=O)/C(=C\c2ccccc2)SC1=S)Nc1ccccc1O` the inhibition was 30.3% (active).
